Measured values taken from PubChem BioAssay.
Inconclusive results are not listed. Activity calls are given as the source filed them. Unless noted, no stated cut-off is given here; in the data, active means inhibition above about 30%; inactive means the rest.

Legend:
[1] = Her2 expression decrease, cell viability multiplex – SKBR3 breast tumor cells, AlphaScreen, ATP viability, primary screen (AID 461;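 active means Her2 level under about 52% in both replicate screens, with viability over 70% of control, limit read from the data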;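 on Her2 level: lower value means less Her2 protein in the cells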;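 on viability: percent of carrier control wells set as 100% viability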); settings: SKBR3 Her2 protein level, 18-24 h, measured here: SKBR3 viability, ATP luminescence, at 10 µM
[2] = target: Receptor tyrosine-protein kinase erbB-2 (Homo sapiens) (UniProt P04626); assay: as above; settings: 18-24 h, at 10 µM, stronger effect = lower value
Receptor tyrosine-protein kinase erbB-2 (Homo sapiens), sequence (P04626 whole entry, looked up): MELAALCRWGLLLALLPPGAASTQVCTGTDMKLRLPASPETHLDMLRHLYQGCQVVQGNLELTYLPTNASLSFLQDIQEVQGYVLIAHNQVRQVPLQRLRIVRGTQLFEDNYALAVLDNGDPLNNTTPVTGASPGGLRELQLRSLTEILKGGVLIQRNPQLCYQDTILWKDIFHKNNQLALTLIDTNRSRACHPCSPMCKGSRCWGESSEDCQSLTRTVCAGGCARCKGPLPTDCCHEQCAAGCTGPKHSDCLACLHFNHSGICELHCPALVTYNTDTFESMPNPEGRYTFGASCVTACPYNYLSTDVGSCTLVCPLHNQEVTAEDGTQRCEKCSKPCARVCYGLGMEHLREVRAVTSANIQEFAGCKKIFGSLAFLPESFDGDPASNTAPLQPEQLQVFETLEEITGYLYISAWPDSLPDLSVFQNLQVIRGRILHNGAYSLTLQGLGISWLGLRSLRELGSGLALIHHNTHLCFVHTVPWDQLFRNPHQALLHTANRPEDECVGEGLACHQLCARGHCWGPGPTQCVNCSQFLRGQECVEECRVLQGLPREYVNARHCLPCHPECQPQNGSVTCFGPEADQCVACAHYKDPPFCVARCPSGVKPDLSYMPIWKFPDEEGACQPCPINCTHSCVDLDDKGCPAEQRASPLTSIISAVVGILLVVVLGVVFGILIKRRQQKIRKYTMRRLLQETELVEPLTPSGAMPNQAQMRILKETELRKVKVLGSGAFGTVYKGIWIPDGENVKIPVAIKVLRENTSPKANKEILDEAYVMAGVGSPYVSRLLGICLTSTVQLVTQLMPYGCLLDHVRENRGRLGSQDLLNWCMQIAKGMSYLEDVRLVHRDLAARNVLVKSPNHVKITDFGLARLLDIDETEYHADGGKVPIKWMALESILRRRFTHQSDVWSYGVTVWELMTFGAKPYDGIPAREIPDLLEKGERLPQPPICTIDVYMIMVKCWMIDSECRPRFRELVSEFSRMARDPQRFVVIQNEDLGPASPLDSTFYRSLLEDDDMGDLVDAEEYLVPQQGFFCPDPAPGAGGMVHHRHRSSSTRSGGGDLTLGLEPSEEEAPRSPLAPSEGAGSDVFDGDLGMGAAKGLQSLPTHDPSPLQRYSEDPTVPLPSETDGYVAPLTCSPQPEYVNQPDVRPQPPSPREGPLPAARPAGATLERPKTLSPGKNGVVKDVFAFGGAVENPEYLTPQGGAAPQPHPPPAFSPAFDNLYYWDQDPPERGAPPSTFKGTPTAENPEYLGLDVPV

[3] = reduced viability of SK-BR-3 breast cancer cells – cell-based, 24 h, human, pilot screen (AID 572;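 active means viability at or below 10% of carrier control in both of two separate runs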;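 further: compound exposure lasted between 18 and 24 h rather than exactly 24 h; 100% = carrier-treated control wells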); settings: SK-BR-3 viability, CellTiter-Glo luminescence, at 10 µM, stronger effect = lower value
[4] = HUVEC growth inhibition – cell-based, human, primary screen (AID 575;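 active means viability at or below 30% in both replicate assays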;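 further: 100% = median of untreated cell wells with 0.1% DMSO on each plate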); settings: HUVEC proliferation, CellTiter-Glo luminescence, 72 h; at 10 µM; stronger effect = lower value
[5] = H69AR cell proliferation blockers – human, duplicate replicates, primary screen (AID 580;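 active means viability at or under a set limit in both replicates, limit being median viability minus 3 SD, cut at about 48% in these data, passing the limit was not always enough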;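 further: 100% = mean luminescence of untreated wells and 0% = no signal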); settings: H69AR lung tumor cells viability, ATP luminescence, 72 h; at 10 µM; stronger effect = lower value
[6] = MRP1 drug-resistance reversers in H69AR cells – cell-based, doxorubicin co-treatment, pilot screen (AID 601;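 active means viability loss from added drug above about 55%, and viability with drug at most 40%, in both replicates, limit read from the data, passing the limit was not always enough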); settings: CellTiter-Glo, 72 h, at 10 µM; for differential viability (reversal): stronger effect = higher value
[7] = yeast transport mutant growth inhibition pilot in 384-well plates, post-Golgi transport modulator project (AID 636; in the data active means inhibition above about 31%); settings: absorbance 615 nm, about 18 h, stronger effect = higher value
[8] = growth suppression of yeast trafficking mutant, preliminary HTS, modulators of trafficking downstream of Golgi apparatus project, 1536-format plate, OD 615 nm (AID 637); settings: yeast transport mutant growth, absorbance 615 nm, 18 h; stronger effect = higher value
[9] = S. cerevisiae growth inhibition in permissive medium (OD615), pilot counter-assay for S. cerevisiae lifespan shortening project, permissive growth control (AID 705;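 active means growth inhibition above 25% in both replicates, a cutoff set 3 SD above the mean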); settings: OD615, 24 h, at 10 µM, stronger effect = higher value
[10] = S. cerevisiae growth inhibition in restrictive medium, OD615, pilot screen, restrictive growth control, yeast lifespan reduction project (AID 706;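 active means growth inhibition above a set limit, 3 SD over mean compound inhibition, in both replicates, cut at about 43% in these data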;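 further: modified DeaD lifespan yeast strain shifted to restrictive glucose medium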); settings: OD615, 48 h, at 10 µM, stronger effect = higher value
[11] = doxorubicin toxicity protection in MRP-1 cells – H69AR cells, CellTiter-Glo, duplicate, MRP-1 activator project, pilot screen (AID 807;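 active means viability increase at or above a cutoff of the median across tested compounds plus 3 SD, cut at about 8.5% in these data, passing the limit was not always enough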;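 further: compound pretreatment 18-22 h then 72 h combined with doxorubicin; 0% = doxorubicin alone and 100% = vehicle without doxorubicin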); settings: H69AR viability with doxorubicin, CellTiter-Glo luminescence; at 10 µM; stronger effect = higher value
[12] = viability of HCT116 without oncogenic beta-catenin – human colon tumor cells, pilot screen (AID 823;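 active means cell viability at or below a set limit in both duplicate runs, the limit being the all-compound median minus 4 SD, cut at about 23% in these data, passing the limit was not always enough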;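 further: 0% = wells killed by 20 µM Hyamine and 100% = untreated DMSO cell wells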); settings: HCT116 beta-catenin knockout viability, CellTiter-Glo, 60 h; at 10 µM; stronger effect = lower value
[13] = viability of PTEN-null HCT116 cells – cell-based, HCT116 clonal line, CellTiter-Glo, pilot screen (AID 824;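 active means viability at or below 27.92% in each of two runs, the all-compound median minus 4 SD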;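 further: 0% = 20 µM Hyamine control and 100% = vehicle cell control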); settings: HCT116 PTEN-deleted viability, 60 h, at 10 µM, stronger effect = lower value
[14] = RAM pathway blockade in budding yeast – dse1pr::URA3 reporter, 5-FOA selection, pilot screen (AID 869;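 active means inhibition over a set limit, the all-compound mean plus 3 SD, in both replicate runs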;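 further: 0% = DMSO wells with no growth and 100% = 10 µM 1-NA-PP1 with full growth; RAM network block rescues cells from 5-FOA so hits raise OD615 growth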); settings: S. cerevisiae dse1pr::URA3 5-FOA growth, OD615, 2 d; at 10 µM; stronger effect = higher value; strain carries analog-sensitive mutant Cbk1 kinase
[15] = RAM signaling pathway blockade in yeast – S. cerevisiae, Pdr1DBD-CYC8 efflux-inhibited sensitized strain, primary screen (AID 1298;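 active means RAM network inhibition above 8.4% in each of two replicates, 3 SD over the compound average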;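 further: 0% = DMSO untreated cells without growth and 100% = 10 µM 1-NA-PP1 full growth; higher means more yeast growth rescued from 5-FOA killing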); settings: S. cerevisiae cbk1-as DSE1-URA3 strain, 5-FOA growth OD615, 2 d; at 50 µM; stronger effect = higher value
[16] = H69AR cells + 2 uM doxorubicin, measured here: viability with 2 uM doxorubicin, stronger effect = lower value
[17] = H69AR cells, compound alone cytotoxicity

Compound | viability [1] [%] | Her2 level [2] | viability [3] | viability [4] | viability [5] | differential viability (reversal) ([6]; H69AR cells + 2 uM doxorubicin) | viability [6, 16] [%] | viability [6, 17] [%] | inhibition [7] | inhibition [8] | growth inhibition [9] | growth inhibition [10] | viability increase [11] | viability [12] | viability [13] | inhibition [14] | RAM network inhibition [15]
O=C1c2ccccc2C(Nc2ccc(F)c(Cl)c2)N1Cc1ccco1 (stereo not drawn) | 92 | 99% (inactive) | 92% (inactive) | 58.4% (inactive) | 74% (inactive) | -0.96% (inactive) | 75 | 74 | -1.6% (inactive) | 3.83% (inactive) | -5.7% (inactive) | -1.3% (inactive) | -4.57% (inactive) | 72.8% (inactive) | 77.1% (inactive) | 1.6% (inactive) | 7.74% (inactive)
Cc1cc(C)nc(NC(=O)c2cnc3sccn3c2=O)n1 | 106 | 88.5% (inactive) | 106% (inactive) | 90.5% (inactive) | 96.5% (inactive) | -8.39% (inactive) | 105 | 96.5 | -4.67% (inactive) | 4.5% (inactive) | -12.5% (inactive) | -10.7% (inactive) | -1.3% (inactive) | 97.7% (inactive) | 98.3% (inactive) | 0.9% (inactive) | 0.52% (inactive)
O=C(Nc1ccncc1)c1cccc(F)c1 | 103 | 130% (inactive) | 103% (inactive) | 91.5% (inactive) | 92% (inactive) | -0.005% (inactive) | 92 | 92 | -3.08% (inactive) | -2.33% (inactive) | -5.12% (inactive) | 3.45% (inactive) | -1.19% (inactive) | 98.4% (inactive) | 91.4% (inactive) | -0.02% (inactive) | 2.86% (inactive)
CC(Oc1ccc2oc(-c3ccccc3)c(C(=O)O)c2c1)C(=O)O (stereo not drawn) | 95.5 | 77.5% (inactive) | 95.5% (inactive) | 103% (inactive) | 103% (inactive) | 6.43% (inactive) | 96.3 | 103 | -4.86% (inactive) | -6% (inactive) | -7.27% (inactive) | 2.06% (inactive) | -1.56% (inactive) | 99.3% (inactive) | 102% (inactive) | 1.73% (inactive) | 4.67% (inactive)
O=C(CN1C(=O)c2ccccc2S1(=O)=O)NCc1ccccc1Cl | 90.5 | 108% (inactive) | 90.5% (inactive) | 99% (inactive) | 89.3% (inactive) | 6.38% (inactive) | 82.9 | 89.3 | -2.05% (inactive) | -2.17% (inactive) | -8.21% (inactive) | -12.6% (inactive) | -0.47% (inactive) | 102% (inactive) | 100% (inactive) | 0.125% (inactive) | 4.41% (inactive)
CC(=O)C1=C(N2CCCCC2)CCC1=O | 86 | 101% (inactive) | 86% (inactive) | 109% (inactive) | 98.3% (inactive) | 11.5% (inactive) | 86.8 | 98.3 | -5.81% (inactive) | 5.33% (inactive) | 2.54% (inactive) | 4.54% (inactive) | -2.01% (inactive) | 94.5% (inactive) | 94.7% (inactive) | – | 0.55% (inactive)
CC(=O)c1ccc(OCC(O)CN2CCN(Cc3ccc4c(c3)OCO4)CC2)cc1 (stereo not drawn) | 102 | 102% (inactive) | 102% (inactive) | 101% (inactive) | 88.7% (inactive) | -2.19% (inactive) | 90.8 | 88.7 | -6.13% (inactive) | 2.5% (inactive) | -5.95% (inactive) | -5.68% (inactive) | -0.65% (inactive) | 102% (inactive) | 92.4% (inactive) | 1.67% (inactive) | 1.31% (inactive)
CCOC(=O)N1CCC(NC(=O)c2cc3c(=O)n(C)c4ccccc4c3n2C)CC1 | 88 | 94% (inactive) | 88% (inactive) | 71.3% (inactive) | 73.1% (inactive) | -4.2% (inactive) | 77.3 | 73.1 | -2.67% (inactive) | -1.17% (inactive) | -11.7% (inactive) | -13% (inactive) | -3.46% (inactive) | 80.2% (inactive) | 84.5% (inactive) | 2.96% (inactive) | 9.59% (inactive)
CCOc1ccccc1N1Cc2cc(C)c(C)cc2C1 | 92.5 | 104% (inactive) | 92.5% (inactive) | 90.4% (inactive) | 88.1% (inactive) | -9.66% (inactive) | 97.7 | 88.1 | -6.27% (inactive) | -0.83% (inactive) | -16.8% (inactive) | -12.1% (inactive) | -2.58% (inactive) | 63.6% (inactive) | 59.3% (inactive) | 2.19% (inactive) | 2.05% (inactive)
COC(=O)Cn1c(=NC(=O)CSCC(=O)Nc2cc(C)on2)sc2ccccc21 | 89 | 90% (inactive) | 89% (inactive) | 90.4% (inactive) | 88.5% (inactive) | 3% (inactive) | 85.5 | 88.5 | -5.07% (inactive) | -3.5% (inactive) | -6.84% (inactive) | -19.8% (inactive) | -0.92% (inactive) | 99.3% (inactive) | 96.9% (inactive) | – | 7.51% (inactive)
COC(=O)c1cn(C(=O)c2ccc(Br)o2)c2ccccc12 | 89 | 102% (inactive) | 89% (inactive) | 95.9% (inactive) | 88.3% (inactive) | -1.34% (inactive) | 89.6 | 88.3 | 1.03% (inactive) | -1.33% (inactive) | 4.04% (inactive) | 0.5% (inactive) | 0.03% (inactive) | 98.2% (inactive) | 102% (inactive) | 2.23% (inactive) | 4.65% (inactive)
Cc1ccccc1NC(=O)C1CCCN(S(=O)(=O)c2cnc[nH]2)C1 (stereo not drawn) | 85.5 | 108% (inactive) | 85.5% (inactive) | 95.8% (inactive) | 92.6% (inactive) | 1.39% (inactive) | 91.2 | 92.6 | -3.87% (inactive) | 3.33% (inactive) | -1.35% (inactive) | 0.61% (inactive) | -2.13% (inactive) | 102% (inactive) | 101% (inactive) | 2.71% (inactive) | 2.9% (inactive)
COc1cccc(C2=NOC(C(=O)N3CCc4ccccc4C3)C2)c1 (stereo not drawn) | 87 | 92.5% (inactive) | 87% (inactive) | 92.2% (inactive) | 92% (inactive) | 14.1% (inactive) | 77.9 | 92 | -1.41% (inactive) | -1.83% (inactive) | -9.41% (inactive) | 4.4% (inactive) | -2.18% (inactive) | 104% (inactive) | 95.5% (inactive) | -0.045% (inactive) | -2.13% (inactive)
CCCC(=O)Nc1cc(C)c2c(=O)oc3ccccc3c2n1 | 87 | 94.5% (inactive) | 87% (inactive) | 63.6% (inactive) | 77.6% (inactive) | -20.4% (inactive) | 98 | 77.6 | -0.4% (inactive) | 0.33% (inactive) | -11.5% (inactive) | 3.23% (inactive) | -4.74% (inactive) | 82.5% (inactive) | 86.1% (inactive) | 1.65% (inactive) | 8.68% (inactive)
Cc1cc(C)c(NC(=O)CSc2nc3c(c(=O)n2C)SC(C)C3)c(C)c1 (stereo not drawn) | 93.5 | 118% (inactive) | 93.5% (inactive) | 96.7% (inactive) | 90% (inactive) | -6.17% (inactive) | 96.2 | 90 | -2.67% (inactive) | 10% (inactive) | -7.85% (inactive) | -17.5% (inactive) | -0.13% (inactive) | 85.7% (inactive) | 77.5% (inactive) | 1.58% (inactive) | 4.95% (inactive)
CCCCOC(=O)Nc1nc2ccc(OC)cc2s1 | 94 | 92% (inactive) | 94% (inactive) | 92.3% (inactive) | 99.7% (inactive) | 16.4% (inactive) | 83.3 | 99.7 | -6.08% (inactive) | -6.17% (inactive) | -8.06% (inactive) | -16.4% (inactive) | 2.27% (inactive) | 96.3% (inactive) | 93.7% (inactive) | – | 7.75% (inactive)
Cn1c(=O)oc2cc(S(=O)(=O)NC3CCN(Cc4ccccc4)CC3)ccc21 | 103 | 96% (inactive) | 103% (inactive) | 90.9% (inactive) | 108% (inactive) | 14.4% (inactive) | 93.2 | 108 | -0.51% (inactive) | -1.17% (inactive) | -5.47% (inactive) | -3.98% (inactive) | -1.57% (inactive) | 92% (inactive) | 94.7% (inactive) | 1.28% (inactive) | 3.24% (inactive)
CCOc1ccc(Cn2nnc(C(=O)Nc3cc(C)cc(C)c3)c2N)cc1 | 89.5 | 90.5% (inactive) | 89.5% (inactive) | 80.4% (inactive) | 86.2% (inactive) | 7.9% (inactive) | 78.3 | 86.2 | 0% (inactive) | -3.28% (inactive) | -7.71% (inactive) | 1.04% (inactive) | -3.02% (inactive) | 73% (inactive) | 77.8% (inactive) | 3.23% (inactive) | 8.35% (inactive)
